Paper PMC4336329 (PLoS ONE, 2015)
Out of some 310,000 compounds screened, about 2,200 (0.71%) showed an effect of 50% or more. The effect is printed as a negative number. The sample holds strong results, similar compounds and a random draw of the others, so the mix is not that of the screen.

Target: human ether-à-go-go-related gene (hERG) potassium channel (human, UniProt Q12809)
Experiment: primary screen, population patch clamp on CHO cells stably expressing hERG; higher = less effect of the substance
Protocol: Briefly, Chinese hamster ovary (CHO) cells stably expressing the hERG channel were dislodged from tissue culture flasks and dispensed into PPC plates. […] During the recording, background leak currents were estimated by a 100 ms step to -80 mV from an initial holding potential of -70 mV and subtracted from the subsequent current measurement. The campaign was conducted in two phases using slight differences in recording protocol. In the first phase, the initial voltage pulse used a 100 ms step to -30 mV from a holding potential of -70 mV, a 2 s conditioning step to +25 mV, and a 2 s test step to -30 mV. During the second phase of the screen, the potential during the conditioning step was raised to +45 mV. In both phases of the campaign, a secondary voltage pulse was applied using the same parameters as the second phase initial pulse. The initial and secondary pulses were applied in the absence of compound, and upon application of 1 μM and 10 μM test concentrations. Small molecule effects on hERG current density were quantified by […].

Sequence of human ether-à-go-go-related gene (hERG) potassium channel (Q12809 whole entry, looked up): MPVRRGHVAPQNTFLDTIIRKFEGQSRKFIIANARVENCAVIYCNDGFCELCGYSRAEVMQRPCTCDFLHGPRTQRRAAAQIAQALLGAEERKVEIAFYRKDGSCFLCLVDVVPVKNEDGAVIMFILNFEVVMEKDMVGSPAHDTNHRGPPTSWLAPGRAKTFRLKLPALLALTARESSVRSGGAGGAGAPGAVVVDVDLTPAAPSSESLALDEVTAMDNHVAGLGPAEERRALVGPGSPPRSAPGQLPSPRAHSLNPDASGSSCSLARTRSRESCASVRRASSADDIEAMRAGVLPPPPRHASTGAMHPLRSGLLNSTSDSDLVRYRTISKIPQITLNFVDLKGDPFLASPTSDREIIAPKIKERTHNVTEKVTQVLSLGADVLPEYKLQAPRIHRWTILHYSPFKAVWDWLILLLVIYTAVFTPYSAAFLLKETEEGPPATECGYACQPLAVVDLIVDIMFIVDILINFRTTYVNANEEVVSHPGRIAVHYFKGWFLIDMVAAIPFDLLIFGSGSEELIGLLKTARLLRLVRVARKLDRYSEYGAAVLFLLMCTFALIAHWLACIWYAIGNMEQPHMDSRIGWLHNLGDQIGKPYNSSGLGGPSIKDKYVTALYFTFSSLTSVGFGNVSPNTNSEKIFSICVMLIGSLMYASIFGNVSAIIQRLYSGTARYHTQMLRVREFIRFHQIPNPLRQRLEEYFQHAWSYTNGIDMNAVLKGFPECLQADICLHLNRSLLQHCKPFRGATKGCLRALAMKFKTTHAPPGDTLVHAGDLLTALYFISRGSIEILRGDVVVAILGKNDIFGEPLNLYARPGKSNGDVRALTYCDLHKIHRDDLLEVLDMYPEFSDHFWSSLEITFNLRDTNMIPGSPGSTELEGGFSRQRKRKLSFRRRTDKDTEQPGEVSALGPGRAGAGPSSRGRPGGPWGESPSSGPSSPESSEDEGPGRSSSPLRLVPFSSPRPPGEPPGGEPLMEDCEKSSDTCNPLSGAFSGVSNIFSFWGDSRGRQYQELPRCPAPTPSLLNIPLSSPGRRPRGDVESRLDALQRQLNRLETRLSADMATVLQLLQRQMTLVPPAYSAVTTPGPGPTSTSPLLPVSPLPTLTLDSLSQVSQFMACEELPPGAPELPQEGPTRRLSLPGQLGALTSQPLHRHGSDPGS

Row | Structure (SMILES) | hERG current change (%, negative = inhibition) at 1uM [%]
1 | O=C(c1sc2cc([N+](=O)[O-])ccc2c1Cl)N1CCOCC1 | 0.235
2 | O=C1CC2(CCN(C(=O)C3CC(=O)N(c4ccccc4)C3)CC2)Oc2ccccc21 (stereo not drawn) | -51.5
3 | O=C(CN1CCN(C(=O)c2cncn2-c2ccc(F)cc2)CC1)Nc1ccccc1C(F)(F)F | -68.3
4 | Oc1c(C=Nc2ccccc2)sc2ccccc12 | 12.4
5 | CCN(CC)CCN(C(=O)C1=COCCO1)c1nc2cc3c(cc2s1)OCO3.Cl | -63.3
6 | CN1CCC(=O)N([C@H](CSc2ccc(Br)cc2)c2ccccc2)CC1 | -89.8
7 | CCOC(=O)c1ccc(NCc2cccnc2)cc1 | 8.24
8 | Cc1ccc(CCN2CC(C(=O)NCCCN3CCOCC3)CC2=O)cc1 (stereo not drawn) | 16.5
9 | CN(/N=C/c1ccc(Cl)cc1)c1ncc(Cl)cc1C(F)(F)F | 14.6
10 | Cc1ccc2[nH]c(=O)c(CN(Cc3nnnn3Cc3ccccc3)C3CCCC3)cc2c1 | 11.9
11 | CCOc1cccc(C2/C(=C(/O)c3ccc4c(c3)CC(C)O4)C(=O)C(=O)N2Cc2cccnc2)c1 (stereo not drawn) | 18.4
12 | CN(Cc1ccc(OC(F)F)cc1)C(=O)c1ccc(S(=O)(=O)N(C)c2ccccc2)cc1 | -19.2
13 | Cc1ccc(OCCNC(=O)CNC(=O)c2ccc(C)c(C)c2)cc1 | 4.24
14 | CN(C(=O)CSc1nc2ccc(Br)cc2c(=O)n1Cc1ccco1)C1CCS(=O)(=O)C1 (stereo not drawn) | -83.1
15 | CNC(=S)NNC(=O)c1sc2cc(C(F)(F)F)cnc2c1-c1ccccn1 | 4.79
16 | CCCCN(C)C(=S)Nc1ccc2nc(N3CCN(CC)CC3)cc(C)c2c1 | -46.4
17 | COC(C[C@@H]1O[C@@H]1[C@H](O)COCc1ccccc1)OC | 10.5
18 | CCOC(=O)C1(CCCc2ccccc2)CCN(S(C)(=O)=O)CC1 | 5.98
19 | C#CC[N+]1(CC#Cc2ccc(C)cc2)CCCCC1.[Br-] | 2.2
20 | COc1ccc(C2=NOC(C(=O)NCc3cccs3)C2)cc1 (stereo not drawn) | 21.3
21 | CSCC[C@H](NC(=O)c1ccc(Cl)c(S(=O)(=O)N2CCCC2)c1)c1nc2ccccc2[nH]1 | -1.71
22 | COc1ccc(OC)c(C(O)c2nc3ccccc3n2C(C)C)c1 (stereo not drawn) | 12.9
23 | CCCCc1ccc(-c2nc(NC(=O)C3C4CCC(O4)C3C(=O)O)sc2C)cc1 (stereo not drawn) | 11.9
24 | Cc1ccc(NC(=O)/C(=C\c2cccc([N+](=O)[O-])c2)NC(=O)c2cccs2)cc1 | 4.59
25 | Cc1ccc(C(=O)COC(=O)C2C3C=CC(C3)C2C(=O)OCC(=O)c2ccc(C)c(C)c2)cc1C (stereo not drawn) | 11.2
26 | COc1ccccc1/C=C(/C(=O)OCC(=O)Nc1ccc(N(C)C)cc1)c1ccccc1 | 9.09
27 | Fc1ccc2[nH]c3c(NCCN4CCOCC4)ncnc3c2c1 | 8.84
